Screening data deposited in PubChem by National Center for Advancing Translational Sciences (NCATS).
Shown are actives, neighbours in structure and some others; about 12% of the full set was active somewhere.
HP1b chromo inh: HP1-beta chromodomain-methylated histone interaction inhibition | P83916 | AlphaScreen HP1-beta / biotin-H3K9me3 peptide binding | Potency, µM (top dose mostly 114 µM), for inactives: top-dose activity change, negative = inhibition, most hits filed as inhibitors | actives 0.56% (n = 390,000) | AID 540317; also: nearly all actives have a fitted effect of over 70% in size
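HP1-beta protein (50 nM final) preincubated 30 min at room temperature with biotinylated H3(1-18)K9me3 peptide (50 nM) in PBS pH 7.4, 0.01% Tween-20, then compound added for 30 min. AlphaScreen streptavidin donor/nickel chelate acceptor beads (10 ug/mL final), 30 min dark, luminescence read.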
JMJD2A Tudor: inhibitors of human JMJD2A Tudor domain; actives 4.4% (n = 390,000); AlphaScreen JMJD2A-Tudor / H3K4me3 peptide binding; Potency, µM (titrated, usually from 114 µM), inactives show top-dose activity change, negative = inhibition, hits mostly inhibitors; AID 504339; O75164; also: % is scaled to controls: 0 for no effect and ±100 for the full control effect; nearly all actives have a fitted effect of over 50% in size
L3MBTL1 block: blocks human L3MBTL1. Q9Y468. AlphaScreen L3MBTL1–H3K9me1 peptide binding. Potency, µM (series often up to 57.1 µM), for inactives: top-dose activity, negative = inhibition, most hits filed as inhibitors. actives 0.66% (n = 230,000). AID 485360; also: % is scaled to controls: 0 for no effect and ±100 for the full control effect; nearly all actives have a fitted effect of over 60% in size
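First, the protein-peptide complex forms for 30 min at room temperature (L3MBTL1 50 nM, biotinylated H3K9me1 peptide 75 nM). Next, compounds are pin-transferred and incubated 30 min. Finally, AlphaScreen beads are added and read after 30 min.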
Sfp PPTase inh: blocks B. subtilis Sfp PPTase activity | Biochemical Sfp PPTase activity, qHTS | Potency, µM, inactives show largest response in the series, negative = inhibition, usual class: inhibitors | actives 3.5% (n = 310,000) | Q9F4F7 | AID 1490;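 also: the enzyme is Sfp with the accession as filed and its product quenches rhodamine fluorescence; 0% = enzyme reaction without inhibitor and -100% = no enzyme wells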
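With Hepes-Na pH 7.6 buffer containing 10 mM MgCl2, Sfp (15 nM) modified BHQ-2-YbbR (12.5 uM) using rhodamine-CoA (5 uM). Two reads 30 minutes apart at 525/598 nm yielded each well's rate.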
G9a block: blocks human histone lysine methyltransferase G9a | Q96KQ7 | G9a H3K9 monomethylation, AlphaScreen, 2 h | Potency, µM (top dose mostly 102 µM), without a hit: top-dose activity, negative = inhibition, hits mostly inhibitors | actives 8.8% (n = 350,000); also: % is scaled to controls: 0 for no effect and ±100 for the full control effect; nearly all actives have a fitted effect of over 75% in size
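Step 1: enzyme (final 20 nM) with compound, 15 min RT. Step 2: substrate peptide 500 nM and SAM 20 uM, 2 h RT. Step 3: anti-H3K9me1 antibody and AlphaScreen beads, 10 min, then plate read.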
BAZ2B inh: blocks human BAZ2B; Q9UIF8; AlphaScreen BAZ2B-H3K14Ac peptide displacement; Potency, µM (highest dose often 114 µM), for inactives: top-dose activity change, negative = inhibition, usual class: inhibitors; actives 4.4% (n = 360,000); also: % is scaled to controls: 0 for no effect and ±100 for the full control effect; nearly all actives have a fitted effect of over 60% in size
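Complex of BAZ2B and biotin-H3K14Ac (50 nM apiece) forms over 30 min at RT, then faces library compounds up to 110 uM for another 30 min; AlphaScreen beads added, 20 min dark incubation, luminescence read.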
* marks the source's active call; other numbers are inactive results; ? = inconclusive; · = not tested or not shown; [ ] = another dose, or the depositor's remark. Calls follow the shape of the dose curve; as a rule, active = well fitted curve in the direction sought with a large enough effect; inconclusive = small, poorly fitted or top-dose-only effect, or another doubt; inactive = no such curve, though single readings can be large; an effect the other way counts as inactive or inconclusive. Potency is read from the fitted curve at half-maximal effect.

SMILES	HP1b chromo inh	JMJD2A Tudor	L3MBTL1 block	Sfp PPTase inh	G9a block	BAZ2B inh
CCCN1C(=O)C2(c3ccccc31)c1c(oc3ccc(C)cc3c1=O)C(=O)N2CCOC (configuration not stated)	24%	-1%	·	·	-3%[59 µM]	-15%
Cc1ccccc1C(=O)NNC(=S)NC(=O)c1cccnc1	-2%	-27%	16%	?	6.3µM*	-3%
NC(=O)C(CC(=O)O)NC(=O)[C@@H]1CCCCNc2c(I)cc([N+](=O)[O-])cc2C(=O)N[C@@H](CO)C(=O)NCC(=O)N1 (some centres not stated)	·	·	?	-6%	28µM*	?
O=C(CN1CCN(CC(=O)Nc2ccccc2Cl)CC1)Nc1ccc2c(c1)OCCO2	40%	16%[11.4 µM]	-6%	1%	25µM*	-8%
O=S(=O)(Nc1ccc2c(c1)OCO2)c1ccc(F)c(F)c1	29%	-19%	6%	·	-13%[59 µM]	5%
CC1(C)CC(=O)c2c(oc3cc(O)c(O)cc23)C1	-32%	14µM*	·	56µM*	3.5µM*	-37%
CC(C)C(=O)N(c1cc2sc(=O)oc2c2ccccc12)S(=O)(=O)c1cccs1	-2%	?	·	10µM*	1.8µM*	50µM*
CCOc1ccc(CNC(=O)C2Cc3ccccc3N2C(=O)CC)cc1 (configuration not stated)	32%	-11%	·	·	1%[12.7 µM]	-1%
CC(C)(C)C(=O)/C(=C/c1ccncc1)n1cncn1	17%	-21%	3%	35µM*	·	-4%
Cc1cc(/C=N/NC(N)=S)c(O)c(/C=N/NC(N)=S)c1	31%	13µM*	?	11%	2%	3.2µM*
Cc1ccc(C)n1-c1cccc(S(=O)(=O)N2CCOCC2)c1	26%	-14%	·	16%	20%[59 µM]	-30%
c1ccc2c(c1)CCN(C1=Nc3cccc4cccc1c34)C2	?	?	?	-1%	?	32µM*
COc1cccc(N2C(=O)[C@H]3C(C(=O)c4cnccn4)=NN[C@H]3C2=O)c1	46%	50µM*	·	79µM*	?	50µM*
CCNC(=S)NCc1ccc2[nH]c(C)cc2c1	-16%	?	-8%	-12%	50µM*	?
CCNc1nc(NCC)nc(N(C)N)n1	50%	28µM*	?	10%	27%	25µM*
COC(=O)C1=C(Nc2ccccc2NC(=O)CCCC(=O)O)CSC1	22%	-8%	·	79µM*	·	-1%
C=CCc1cc(Cl)ccc1OCCCNC(C)CC (configuration not stated)	?	22µM*	10%	-6%	10µM*	-31%
COc1ccc(NC(=O)c2c(N)c(C(=O)c3ccc(OC)cc3)n3ccccc23)cc1	14%	-21%	·	·	-3%[59 µM]	-2%
O=C(c1coc(=O)c(Br)c1)N1CCCc2ccccc21	-34%	40µM*	?	79µM*	18µM*	22µM*
CCCC(=O)Nc1nnc(-c2cccc(OCC)c2)s1	12%	-11%	6%	15%	21%	-2%
Cc1cccc(N(C)C(=O)C(Cc2ccccc2)NS(=O)(=O)c2cccc3nsnc23)c1 (configuration not stated)	-2%	?	·	·	-32%[59 µM]	·
C#CCOCCOCCOCCNc1nc(N2CCN(C(=O)[C@H](CCCCN)n3cc([C@@H](N)C(C)CC)nn3)CC2)nc(N2CCN(C(=O)[C@H](Cc3ccc(O)cc3)n3cc([C@@H](N)CC(C)C)nn3)CC2)n1 (some centres not stated)	26%	?	-7%	8%	?	79µM*
O=C1OC(c2cccs2)=N/C1=C\c1ccc(-c2cccc(Cl)c2)o1	8%	-29%	-10%	79µM*	35µM*	?
O=C(O)c1ccccc1N/N=C/c1c(Sc2nnnn2-c2ccccc2)nc2ccccn2c1=O	-25%	?	-4%	6%	40µM*	45µM*
CN(N=Nc1ccc([N+](=O)[O-])cc1)c1ccccc1	-7%	-45%	-24%	-9%	?	?
SMILES	HP1b chromo inh	JMJD2A Tudor	L3MBTL1 block	Sfp PPTase inh	G9a block	BAZ2B inh
Cc1ccc(-n2nc3c(c2NC(=O)CC(C)C)CS(=O)C3)cc1 (configuration not stated)	48%	-7%	-8%	-9%	32µM*	-10%
Cc1ccc(Cl)cc1NC(=O)C1CCN(S(=O)(=O)c2cccc3nonc23)CC1	22%	-8%	·	·	0%[59 µM]	-16%
CCCCC(=O)Nc1ccccc1Oc1ccccc1	79%	27%	34%	3%	48%	16%
COc1ccc(C)cc1NC(=O)CN(c1cc(C(F)(F)F)ccc1Cl)S(C)(=O)=O	15%	-21%	·	·	-33%[59 µM]	-1%
O=C1CCC(C(=O)OCc2ccccc2)N1 (configuration not stated)	15%	-15%	·	9%	6.3µM*	-4%
CN(CC(=O)Nc1ccc(Cl)cc1F)S(=O)(=O)c1ccc2c(c1)n(C)c(=O)c(=O)n2C	32%	-8%	·	·	?	-7%
COc1ccc(/C=N/n2c(=S)n(C)c3ccccc32)cc1OC	-3%	?	·	1%	?	?
Cc1ccc2ccc3cc(C(=O)N4CCN(c5ccccc5)CC4)nc3c2[nH]1	8%	?	·	·	?	-24%[57.1 µM]
COc1ccc(N(C(=O)Cn2nnc3ccccc32)C(C(=O)NCc2ccco2)c2ccc(C)o2)cc1 (configuration not stated)	-16%	-25%	-17%	-6%	50µM*	45µM*
COc1cccc(/C=N/n2c(-c3n[nH]c4c3CCC4)n[nH]c2=S)c1OC	?	3.2µM*	-4%	?	2.5µM*	-16%
O=C1C=CC2=C3c4cc(O)c(O)cc4C[C@]3(O)COC2=C1	·	·	·	-109%	?	·
CN1CCN(C(=O)c2sc(=S)n(-c3ccccc3)c2N)CC1	?	100µM*	3%	-94%	?	-7%
Cc1ccc(N2C(SCC(=O)O)=NC(=Nc3cccc(C)c3)C23CCCC3)cc1	14µM*	10µM*	·	?	-46%	20µM*
NNC(=O)CSc1cccc2cccnc12	39%	-10%	-10%	-2%	-40%	-25%
CCCN(CC(=O)Nc1ccccc1OC)C(=O)c1ccc2[nH]c3c(c2c1)CC(C)CC3 (configuration not stated)	?	?	-12%	·	-13%[12.7 µM]	?
N#CC1=C(N)NC(SCC(=O)c2ccc(Cl)cc2)=C(C#N)C12CCCC2	-3%	-31%	·	50µM*	?	14%
CCc1ccccc1NC(=O)c1cc(S(=O)(=O)N2CCCc3ccccc32)ccc1F	38%	-5%	·	·	20%[59 µM]	13%
COc1cccc(C(=O)N2c3ccc(C)cc3C(C)(c3ccccc3)CC2(C)C)c1 (configuration not stated)	12%	-16%	·	·	5%[59 µM]	-14%
COc1ccc(NC(=O)/C(C#N)=C\c2ccc(N3CCOCC3)o2)cc1	0%	-18%	-19%	-10%	?	-35%
Cc1ccc(/C=c2\sc3n(c2=O)CN(c2ccc(Br)cc2)CN=3)o1	-32%	-5%[11.4 µM]	1%	10µM*	8.9µM*	-22%
